The values below come from the supplement of paper PMC6555819.

This test relates to VDR:RXRa (NR concentration 270 nM, RXRa partner concentration 90 nM). Kind of test: PBM binding z-score (relative to random genomic background probes); higher = stronger binding; sequences stand for … in GC…GCGATTGACAGCGTAGAATGAAGG
On the procedure:
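Protein-binding microarray (Agilent 4x180K custom design, double-stranded 60-nt probes: 5' GC cap, 34-nt variable region, 24-nt constant primer region; full probe sequence given). Purified or IVT nuclear receptor:RXRα heterodimers (3:1 NR:RXRα, mostly 270:90 nM) or homodimers were incubated for 1 h in PBS with 2% milk and no ligand, then detected with Alexa488 antibodies. Fluorescence from o1-orientation probes (~5 replicates averaged) was converted to z-scores against 500 random hg19 background probes. Variable regions are seed direct-repeat (DR0–DR5) sites, all their single-nucleotide variants and half-site ablations.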
Turning to GCTCGGAGGACAAGGTCAGAGTTTTGTCCGTAGA, the PBM binding z-score stood at 1.65.
In the case of ATCTCTAGGTAATACTCAGTTCAGTGAAGAACGC it was 1.55.
In the case of GATACAGGGTCAAGGCCATAGTACGCGTATTGAT it was 4.21.
In the case of TAGCCTAGGTCATGGGCCAGTAAACCACGCGAAC it was 2.07.
Sequence CCTTACGGGTCACTGACAGGTTATCGCATTTGGA had a PBM binding z-score of 3.85.
With TCTAGCACGCCAGAGGGTCACTCAAGAGGTACGG the figure was 1.37.
In the case of TCATATAGGTAAATGCAAGGTGAAAGTCCGATCT it was 1.37; in that of TCGTGTAGATCAATAGAGGTTAAGAAAGTGCGCT, 1.83.
With TCGAGTAGGTTAGGGGCATTCCGAATGGCGTCGA the figure was 0.256.
The sequence CCTACGGGGCCATCAGGTCATTGATATCAACGTT returned a PBM binding z-score of 3.06.
In the case of ATCTCTAGGTAAAATTCAGTGAAAGATCGATAGA it was 0.35; in that of CAAACTAGGCCACAGAGGTCAAAGTCCGTGCGTA, 6.29; in that of ATCTCTAGATAAAGATAGTTCAGTGAATGCAAAT, 0.517.
With TTACCAGGGTGAAAGGTCGTTGATGCACGCCTTG the figure was 3.28; with TCGAGTAGGTTAGGGGCATTGAGAATGGCGTCGA, 0.491; with CCGACTGGGGCAGAAAAGTTACCATACCATCCGG, -0.576.
In the case of TAGCCTAGGTCATTGGGCCCGTATAGTACGCATC it was 2.74; in that of TAGCCTAGGTCATGAGGGCCAGTATAGTGTCGGC, 3.51; in that of GATACAGGGTCAGCTAGAGGCCAGAGAATGGAAA, 3.42.
For the sequence TTACCAAGGAGAAAGGTCGTTGATGCACGCCTTG, the PBM binding z-score is 1.49.
With TAGCCTAGGTTATTCAGGGGCCAGTATAGAAAGC the figure was 0.101; with TAGAGTAGGTTAGTCGGGGCATTCAGCCAACATA, 2.52; with CCTACTGGGGCATTCAGAGGTCATTGATCATATG, 4.47.
In the case of CGTCCGAGGTCAGAGAGGTCAGTGAATGCCGAGT, the PBM binding z-score worked out at 7.89.
In the case of CGAACGAGGGCATGAGTTGAAAGCAAATGCCGAT it was 1.25; in that of GCTCGGAGGGCAAGGTCAGAGCTTTGTCCGTAGA, 1.72.
In the case of TCGAGTAGGTTACAAATGGGGCATTCAGCTTTCT it was 0.216; in that of AGTCAAAGTTCACTTGGTAACGTAAGATTCAGCT, 4.07; in that of TCATAAAGGTAAATGCTAGGTGAAAGTCCGATCT, 0.918.
With GGACCAAGGTGAATAGGTCGTTGATGAGTAGGCG the figure was 0.886.
In turn, CCTATTAGTTGACCATAAGGGCAACGGAAGCTCG registered a PBM binding z-score of 0.803.
In turn, TCTTGTAGATTAAAGGTTAAGAAAGCCGAAGCCT showed a PBM binding z-score of 1.09.
With CCTACTGGGCCAAAGTTCATTGATTCCAATGCTC the figure was 3.24.
On to CAAACTAGGTCACAGCGGTCAAAGTCCGTGCGTA, for which the PBM binding z-score was found to be 5.9.
Regarding CCGACTGGGGCAAAGGTTACCAAACTCAGTACGA, the PBM binding z-score is 1.91.
In the case of CAAACTAGGTCACCGGAAGGTCAAAATCCGCATG it was 5.69; in that of CGTCCAAGGTCATAGGAGGGCAGTGAAGACAGAT, 5.36.
GCGACTGGTGCAAAGCAGGTTACCATAAGGTTGG showed a PBM binding z-score of -0.134.
With CCTACTGGGCCAAGGTCGTTGATCAGTCAAAGCA the figure was 0.505; with ATCGAAAGGTCGAAGGTGAATATACCCACCCGAA, 3.08.
